HT1080 IDH1KD tx = toxicity to HT-1080 IDH1 knockdown cells (counter line) | HT-1080 IDH1 knockdown viability, ATP luminescence, 48 h | Potency, µM (titrated, usually from 46.1 µM), for the others: top-dose activity, negative = toxicity, actives largely listed as cytotoxic | hit rate 2% among 360,000;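 note: potency is the fitted concentration of half-maximal effect; 0% = DMSO wells and -100% = cell-free medium wells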
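Viability of IDH1-knockdown HT-1080 fibrosarcoma cells was assessed by CellTiter-Glo after 48 h at 37 °C with titrated compound; concentration-effect curves were classified by fit quality and response size.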
IL1B secr inh = blocks inflammasome-driven IL-1 beta release; THP-1 LPS/ATP IL-1B secretion, AlphaLISA, 16 h; hits give low values; hit rate 4.7% among 360,000; activity change, % at 57.5 µM; in the data active = activity change below about -50%; inconclusive = mostly about -30% to -49%
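Secreted IL-1B measured by AlphaLISA bead assay after 16 h compound exposure of THP-1 cells; compounds (final up to 57.5 uM) added 1 h before LPS (250 ng/mL) and ATP (1.25 mM) stimulation; lower signal means less secretion.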
TDP1 cell CPT = growth inhibition of DT40 Tdp1-/-;hTDP1 cells with camptothecin (screen for TDP1 inhibitors). chicken DT40 Tdp1-/-;hTDP1 cells + 20 nM CPT, ATP luminescence, 48 h. Potency, µM (highest dose often 46.2 µM), for the others: at the top dose activity change, negative = growth inhibition, actives largely listed as inhibitors. hit rate 12% among 420,000. AID 686979; note: potency is the fitted concentration of half-maximal effect; nearly all actives have a fitted effect of over 55% in size
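Chicken DT40 Tdp1-/- cells complemented with human TDP1, 400 cells/well, exposed to compounds plus 20 nM camptothecin for at least 48 h at 37 C; viability read as ATP content by CellTiter-Glo luminescence.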
HT1080NT lethal = kills 2HG-producing HT-1080-NT fibrosarcoma cells; HT-1080-NT fibrosarcoma viability, CellTiter-Glo ATP luminescence, 48 h; Potency, µM (series often up to 46.1 µM), without a hit: at the highest dose activity, negative = less viability, most hits filed as cytotoxic; hit rate 1.6% among 360,000;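 note: NT is the 2HG producing partner of a matched IDH1 knockdown line; potency is the fitted concentration of half-maximal effect; 0% = DMSO-treated cells and -100% = media-only wells without cells; nearly all actives have a fitted effect of over 55% in size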
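HT-1080-NT; 750 cells/well; 5% FBS RPMI; 48 h compound, 37 degrees C; CellTiter-Glo luminescence; curve fitting and curve-class assignment.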
TDP1 cell noCPT = qHTS for Inhibitors of human tyrosyl-DNA phosphodiesterase 1 (TDP1): qHTS in cells in absence of CPT | AID 686978, 2013 | DT40 Tdp1-/- hTDP1 cells, no CPT, ATP luminescence, 48 h | Potency, µM (series often up to 46.2 µM), for inactives: at the highest dose activity change, negative = growth inhibition, most hits filed as inhibitors | hit rate 15% among 420,000; note: potency is the fitted concentration of half-maximal effect; nearly all actives have a fitted effect of over 55% in size
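Stably hTDP1-transfected Tdp1-null chicken DT40 cells were treated with library compounds minus camptothecin and grown for at least 48 hr at 37 °C, after which cellular ATP was quantified by luminescence.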
* = called active by the depositor; i = inactive; ? = inconclusive; · = no result shown. Shown are actives, neighbours in structure and some others; about 19% of the full set was active somewhere. Unless noted, calls come from the whole dose curve; as a rule, active = well fitted curve in the direction sought with a large enough effect; inconclusive = small, poorly fitted or top-dose-only effect, or another doubt; inactive = no such curve, though single readings can be large; an effect the other way counts as inactive or inconclusive. Unless noted, % is set by controls: 0 for no effect and ±100 for the full control effect.

SMILES | HT1080 IDH1KD tx | IL1B secr inh | TDP1 cell CPT | HT1080NT lethal | TDP1 cell noCPT
O=c1cc(N2CCN(c3ccc(F)cc3)CC2)[nH]c(=O)n1-c1cccc(Br)c1 | · | · | 10µM* | · | 18µM*
CCCCCCn1c(O)c(/C=C2\C=NN=C2c2ccccc2)sc1=S | ? | -87* | ? | -13% | 23µM*
COc1cc(NC(=O)c2ccccc2-n2cnnn2)cc(OC)c1 | 16% | 16 | 0% | 12% | -19%
COC(=O)CNC(c1ccccc1)c1cc(Br)ccc1NC(C)=O (stereo unspecified) | 2% | -6 | -17% | -9% | -20%
COc1ccc(-c2ccc([C@H]3[C@H]4C=CC[C@@H](C)[C@@H]4C(=O)N3Cc3ccccc3)c(F)c2)cc1OC | ? | ? | 18µM* | ? | 16µM*
COc1cccc(CC(=O)N2CCN(c3ccccc3[N+](=O)[O-])CC2)c1 | -9% | 21 | ? | 20% | -14%
O=C(Nc1ccn(CCCNCc2ccccn2)c(=O)n1)OCc1ccccc1 | 1% | 21 | 10% | 4% | 0%
Cc1ccc(SCC(=O)Nc2cccc(C)c2)cc1 | -2% | 14 | -10% | -6% | -1%
COc1cc2ncnc(NCc3cc(F)ccc3F)c2cc1OC | 1% | -14 | -11% | -4% | ?
CCOc1ccc(NC(=O)c2sc3nc(N4CCOCC4)c4c(c3c2N)CCCC4)cc1 | 13% | 4 | ? | 7% | ?
O=c1cc(CN2CCN(c3ccc(Cl)c(Cl)c3)CC2)c2c(ccc3ccccc32)o1 | 12% | 9 | ? | 14% | ?
CCOC(=O)C1=C(C)Nc2ncnn2C1c1cccs1 (stereo unspecified) | -5% | 48 | -23% | 0% | -10%
Cc1ccc(S(=O)(=O)Nc2ccc(Cl)cn2)cc1C | 6% | 6 | 7% | 0% | -6%
COc1cc(SSc2cc(OC)cc([N+](=O)[O-])c2N)c(N)c([N+](=O)[O-])c1 | -12% | -77* | 4.6µM* | -1% | 4.1µM*
Cc1noc(C)c1COc1ccc(CC(=O)NCc2ccccc2)cc1 | 1.2µM* | 125 | 0.65µM* | ? | 0.52µM*
Cc1noc(C)c1-c1cc(NC2CC2)ncn1 | · | · | 12µM* | · | 8.2µM*
Cc1cccc(-n2ccnc2SCC(=O)Nc2nc3ccccc3s2)c1 | · | · | ? | · | 23µM*
CCCCCCCCOC(=O)c1cc([N+](=O)[O-])c(Sc2ncnc3nc[nH]c23)c([N+](=O)[O-])c1 | 13µM* | -71* | 2.6µM* | ? | 3.3µM*
COC(=O)c1ccc(NC(=S)N2CCN(Cc3ccc(Cl)cc3)CC2)cc1 | ? | 14 | ? | ? | 16µM*
O=C(CNCC1CCCCC1)Nc1ccccc1N1CCCCC1 | ? | -2 | ? | ? | ?
COC(=O)c1ccccc1NC(=S)NC(=O)COc1ccccc1 | -3% | 23 | -18% | -4% | ?
CC(C)CCn1c(SCC(=O)Nc2ccccc2C(F)(F)F)nc2nccnc2c1=O | 12% | 16 | ? | 5% | -29%
COC(=O)c1ccc(/C=C(\C#N)c2nc3ccccc3s2)cc1 | 10% | 44 | -13% | 12% | -4%
Oc1cc(-n2cccn2)c(O)cc1-n1cccn1 | 8% | -3 | 5.8µM* | 1% | 4.1µM*
COc1cccc(CNC2CCCCCCC2)c1OC | -4% | -13 | 7% | 0% | -19%
SMILES | HT1080 IDH1KD tx | IL1B secr inh | TDP1 cell CPT | HT1080NT lethal | TDP1 cell noCPT
Cc1nnc(NC(=O)c2ccc(S(=O)(=O)N3CC(C)OC(C)C3)cc2)o1 (stereo unspecified) | -12% | 6 | -10% | -9% | -23%
O=C(NCC1CCCN(C(=O)c2cccnc2)C1)c1ccc(-c2ccccc2)cc1 (stereo unspecified) | 1% | 6 | ? | -2% | 23µM*
C/C(=N/NC(=O)CNC(=O)Cc1ccccc1)c1ccc(Cl)cc1 | 4% | -1 | 3% | 6% | 2%
COc1ccc(-n2c(=O)[nH]c3cc(C(=O)NCCc4ccc(Cl)cc4)ccc3c2=O)cc1OC | -8% | 12 | 23µM* | 0% | 15µM*
CCS(=O)(=O)N1CCc2cc(C(=O)Nc3ccc(C)c(Cl)c3)ccc21 | · | · | 18µM* | · | 13µM*
CN(C)c1cc[n+](CC(=O)Nc2ccc([N+](=O)[O-])cc2Cl)cc1 | -28% | 9 | ? | -21% | ?
CCn1nnc2cc(C(=O)Nc3cccc(Cl)c3C)ccc21 | · | · | ? | · | 16µM*
O=C(NCc1ccc(Cl)cc1)c1ccc2oc(=O)n(Cc3ccccc3)c2c1 | · | · | 21µM* | · | ?
Cn1c(NCCc2ccccc2)cc(=O)n(C)c1=O | 19% | -11 | 0% | 20% | -16%
Cc1c(-c2ccccc2)oc2c(C(=O)N3CCN(c4ccc([N+](=O)[O-])cc4)CC3)cccc2c1=O | 1% | -6 | 16µM* | -1% | 21µM*
CC(C)(C)C(=O)Nc1ccc(-c2nc3ccc(NC(=O)C(C)(C)C)cc3[nH]2)cc1 | · | · | 0.65µM* | · | 1.2µM*
CCCCNC(=O)c1ccc(CS(=O)(=O)c2ccc(OC)cc2)o1 | -9% | -18 | ? | -7% | -25%
Cc1ccc(NC(=O)c2sc3nc(N4CCOCC4)c4c(c3c2N)CCCC4)cc1 | 0% | -23 | -9% | 0% | ?
Cc1cnn(CCC(=O)NNC(=S)NCC(C)C)c1 | 23% | -8 | ? | 13% | 26µM*
CCOC(=O)C[C@@H]1OC2CCCCC2N1S(=O)(=O)c1ccc(C)cc1 (stereo partly specified) | -3% | 14 | 26µM* | -5% | ?
COc1ccc(CCN(Cc2cccs2)S(=O)(=O)c2ccc(S(=O)(=O)N3CCCCCC3)cc2)cc1OC | 18% | 6 | ? | 1% | 9.2µM*
CC(C)c1ccc(NC(=O)CCS(=O)(=O)c2ccc(Br)s2)cc1 | · | · | 18µM* | · | 16µM*

Screening data from PubChem BioAssay.
